Results published in PubChem BioAssay (NCATS).
Results filed as inconclusive are left out. Active and inactive are the calls of the source. Calls come from the whole dose curve; as a rule, active = well fitted curve in either direction with a large enough effect (not every such curve was filed as active); inconclusive = small, poorly fitted or top-dose-only effect, or another doubt; inactive = flat fitted curve, though single readings scatter.

Test: NFAT Signaling Pathway (AID 444);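 note: carbachol stimulus at about its EC50 of 1 µM final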
Conditions: Jurkat NFAT-bla M1, carbachol, beta-lactamase ratio, 5 h; at 17.2 µM (top of the series) unless noted
Summary of the method: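 Read-out: CCF4 FRET ratio (460 nm/530 nm) after 1 h RT dye loading, used for %activity and AC50 from titration series. Cells: Jurkat NFAT-β-lactamase/M1 line, treated with compound plus 1 uM carbachol for 5 h, 37 °C.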
% is set by controls: 0 for no effect and ±100 for the full control effect.

Activity change, negative = inhibition, inactive:
CCCOc1ccc(/C(O)=C2/C(=O)C(=O)N(CCCN3CCOCC3)C2c2ccncc2)cc1 (stereo not given) 16.4%
O=C(O)C1CC(=O)N(Cc2cccs2)C1 (stereo not given) -5.3%
Cn1nnnc1-c1cc(Br)ccc1NC(=O)c1ccccc1 -1.05%
COCCOC(=O)C1=C(C)OC(N)=C(C#N)C1c1ccco1 (stereo not given) -14.6%
CC1(C)Cc2nc(N)c(C(=O)NCCO)cc2CO1 3.25%
O=C1CC(c2ccccc2)n2nc(N3C(=O)c4ccccc4C3=O)nc2N1 (stereo not given) -10.6%
O=C(NCCC1=CCCCC1)c1ccc(=O)oc1 -4.94%
FC(F)(F)c1cccc(-n2cccc2/C=N/n2cnnc2)c1 -0.658%
COc1cccc(-c2nn3c(-c4ccco4)nnc3s2)c1 2.73%
COc1cccc(NC(=O)c2cc(C(=O)Nc3cccc(OC)c3)n(C)n2)c1 -14.3%
C(=N\n1cnnc1)/c1cccnc1 -13.4%
CCSc1nc(N)c2c3c(sc2n1)CCC3 -2.96%
N#Cc1cccc(-n2c(-c3ccccc3)nnc2-c2ccccc2)c1C#N 5.67%
C=CCNc1nc(-c2cccc(OC)c2O)nc2ccccc12 4.81%
Cc1cc(NC(=O)CSc2nc(-c3cccnc3)ccc2C#N)no1 6.09%
CC(=O)N1CCC2(CC1)C(C#N)=C(N)Oc1n[nH]c(C(F)(F)F)c12 -24.1%
OCCOCCNc1ncnc2c1cnn2-c1ccc(Cl)cc1 0.366%
CCC(NC(=O)Nc1cc(OC)c(OC)c(OC)c1)(C(F)(F)F)C(F)(F)F 14.9%
CC(C)Cc1nc(NCCN2CCOCC2)c(C#N)c2c1COC(C)(C)C2 -9.59%
COc1cc(C2C(C(=O)c3sc(C)nc3C)=C(O)C(=O)N2CCN(C)C)cc(OC)c1OC (stereo not given) 1.9%
Cc1c(Cl)cccc1N1C(=O)C2ON(c3ccccc3)C(c3cccnc3)C2C1=O (stereo not given) 0.827%
CC(=O)NC(=O)Nc1sc(=S)n(C)c1C 15.7%
CCOc1ccc(C2CC(c3ccccc3)Nc3nc(N)nn32)cc1 (stereo not given) 6.92%
CCOCc1nc(N)[nH]c(=O)c1Cc1ccc(OC(C)C)cc1 13.9%
Cc1cc(O)ccc1-c1cnc2ccccc2n1 -5.17%
C/C(=N\O)c1c(C)c2ccccc2n1C -14.1%
CCCOc1cccc(C2/C(=C(/O)c3ccc(F)cc3)C(=O)C(=O)N2CCN(C)C)c1 (stereo not given) 2.49%
COC(=O)C1=C(C)N=C2SC(C)C(=O)N2C1c1ccc(C(=O)OC)cc1 (stereo not given) -6.71%
CCOC(=O)c1[nH]c2ccc(C)cc2c1N -1.75%
c1coc(-c2nnc3sc(C4CCCCC4)nn23)c1 -19.5%
Cc1c(N2C(=O)SC(CC(=O)O)C2=O)c(=O)n(-c2ccccc2)n1C (stereo not given) 10.6%
COC(=O)c1[nH]c(C)c(/C(O)=C2\C(=O)C(=O)N(CCN3CCOCC3)C2c2cccnc2)c1C (stereo not given) -7.81%
C[N+](C)(C)CCOP(=O)([O-])OC[C@H](O)CO 0.0397%
CC(=O)Nc1ccc(Oc2ccc3nc(C)[nH]c3c2)cc1 0.827%
CN=c1sc2ccccc2n1CC(O)COc1ccccc1 (stereo not given) -17.8%
COc1ccccc1C1/C(=C(/O)c2ccc(C)cc2)C(=O)C(=O)N1Cc1ccco1 (stereo not given) 15.4%
COC(=O)c1cc(Br)c(=O)n(-c2nccs2)c1 -2.48%
Cc1cc(/C=N/n2cnnc2)c(C)n1-c1ccc2c(c1)OCO2 -13%
S=C(N=Nc1ccccc1)NNc1ccccc1 14%
CCO/C(C)=N/n1c2nc3ccccc3nc2c2c(=O)n(CC(C)C)c(C)nc21 12.6%

Test: Stat Signaling Pathway (AID 446);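 note: ME-180 cervical cancer cells given 40 pM IL-6 alongside compound; SIE-controlled beta-lactamase reporter measured as 460/530 nm FRET emission ratio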
Conditions: ME-180 (cervical carcinoma) SIE beta-lactamase reporter, IL-6 stimulated, 5 h; at 17.2 µM (top of the series) unless noted
Summary of the method: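 Normalization used AC90 stimulation (300 pM IL-6) and AC90 inhibition (125 nM pan-JAK inhibitor at 40 pM IL-6). The underlying signal is SIE-driven beta-lactamase in ME-180 cells after 5 h IL-6 exposure with compound.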

activity, negative = inhibition, inactive:
CCCOc1ccc(/C(O)=C2/C(=O)C(=O)N(CCCN3CCOCC3)C2c2ccncc2)cc1 (stereo not given) 5.77%
O=C(O)C1CC(=O)N(Cc2cccs2)C1 (stereo not given) 7.75%
Cn1nnnc1-c1cc(Br)ccc1NC(=O)c1ccccc1 24.3%
COCCOC(=O)C1=C(C)OC(N)=C(C#N)C1c1ccco1 (stereo not given) -4.05%
CC1(C)Cc2nc(N)c(C(=O)NCCO)cc2CO1 9.02%
O=C1CC(c2ccccc2)n2nc(N3C(=O)c4ccccc4C3=O)nc2N1 (stereo not given) -7.82%
O=C(NCCC1=CCCCC1)c1ccc(=O)oc1 7.23%
FC(F)(F)c1cccc(-n2cccc2/C=N/n2cnnc2)c1 10.7%
COc1cccc(-c2nn3c(-c4ccco4)nnc3s2)c1 6.95%
COc1cccc(NC(=O)c2cc(C(=O)Nc3cccc(OC)c3)n(C)n2)c1 -3.92%
C(=N\n1cnnc1)/c1cccnc1 12.5%
CCSc1nc(N)c2c3c(sc2n1)CCC3 -3.03%
N#Cc1cccc(-n2c(-c3ccccc3)nnc2-c2ccccc2)c1C#N 0.928%
C=CCNc1nc(-c2cccc(OC)c2O)nc2ccccc12 -11.9%
Cc1cc(NC(=O)CSc2nc(-c3cccnc3)ccc2C#N)no1 -9.33%
CC(=O)N1CCC2(CC1)C(C#N)=C(N)Oc1n[nH]c(C(F)(F)F)c12 5.71%
OCCOCCNc1ncnc2c1cnn2-c1ccc(Cl)cc1 4.43%
CCC(NC(=O)Nc1cc(OC)c(OC)c(OC)c1)(C(F)(F)F)C(F)(F)F -1.91%
CC(C)Cc1nc(NCCN2CCOCC2)c(C#N)c2c1COC(C)(C)C2 19.2%
COc1cc(C2C(C(=O)c3sc(C)nc3C)=C(O)C(=O)N2CCN(C)C)cc(OC)c1OC (stereo not given) 8.27%
Cc1c(Cl)cccc1N1C(=O)C2ON(c3ccccc3)C(c3cccnc3)C2C1=O (stereo not given) 0.542%
CC(=O)NC(=O)Nc1sc(=S)n(C)c1C 1.93%
CCOc1ccc(C2CC(c3ccccc3)Nc3nc(N)nn32)cc1 (stereo not given) -1.31%
CCOCc1nc(N)[nH]c(=O)c1Cc1ccc(OC(C)C)cc1 9.73%
Cc1cc(O)ccc1-c1cnc2ccccc2n1 21.5%
C/C(=N\O)c1c(C)c2ccccc2n1C 4.84%
CCCOc1cccc(C2/C(=C(/O)c3ccc(F)cc3)C(=O)C(=O)N2CCN(C)C)c1 (stereo not given) -0.187%
COC(=O)C1=C(C)N=C2SC(C)C(=O)N2C1c1ccc(C(=O)OC)cc1 (stereo not given) -11.1%
CCOC(=O)c1[nH]c2ccc(C)cc2c1N -1.27%
c1coc(-c2nnc3sc(C4CCCCC4)nn23)c1 6.55%
Cc1c(N2C(=O)SC(CC(=O)O)C2=O)c(=O)n(-c2ccccc2)n1C (stereo not given) 6.13%
COC(=O)c1[nH]c(C)c(/C(O)=C2\C(=O)C(=O)N(CCN3CCOCC3)C2c2cccnc2)c1C (stereo not given) 2.79%
C[N+](C)(C)CCOP(=O)([O-])OC[C@H](O)CO -1.98%
CC(=O)Nc1ccc(Oc2ccc3nc(C)[nH]c3c2)cc1 -5.58%
CN=c1sc2ccccc2n1CC(O)COc1ccccc1 (stereo not given) -0.403%
COc1ccccc1C1/C(=C(/O)c2ccc(C)cc2)C(=O)C(=O)N1Cc1ccco1 (stereo not given) -15.4%
COC(=O)c1cc(Br)c(=O)n(-c2nccs2)c1 2.73%
Cc1cc(/C=N/n2cnnc2)c(C)n1-c1ccc2c(c1)OCO2 -0.639%
S=C(N=Nc1ccccc1)NNc1ccccc1 -0.775%
CCO/C(C)=N/n1c2nc3ccccc3nc2c2c(=O)n(CC(C)C)c(C)nc21 -8.62%
